From PubChem BioAssay (NCI) come the findings set out here.

This is part of a sample that, as a whole, favours compounds with a hit. Of some 79,000 tested, about 15% had one in any assay. Active and inactive are the calls of the source. No stated cut-off is given here; in the data, active means growth inhibition above about 70%; inactive means the rest.

A short description of one assay: NCI Yeast Anticancer Drug Screen. Data for the bub3 strain (AID 167). The conditions noted are these: S. cerevisiae bub3 mutant strain, at 50.0 µM, active compounds read high. An outline of the steps: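 Growth of a checkpoint-deficient yeast mutant is measured after compound exposure. Values represent inhibition relative to vehicle.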
On to `CC(=O)CC(=O)OC1CCCC(C)C1` (stereo unspecified), for which the growth inhibition is -22.8% (inactive).

Turning to `O=C(NC/C=C/Br)Oc1cccc2ccccc12`, the growth inhibition was 2.85% (inactive).

In the case of `COC(=O)C1(CC(=O)c2ccc(Cl)cc2)NC(=S)NC(=O)C1C#N` (stereo unspecified), the growth inhibition was -10.9% (inactive).

`CCCCOC(=O)c1ccc(OC(=O)Nc2ccccc2)cc1`: the growth inhibition was 17.6% (inactive).

Regarding `O=C1NCCN(CCc2ccccc2)C1c1ccccc1` (stereo unspecified), the growth inhibition was 15% (inactive).

As to `COc1cc(C=O)ccc1OC(=O)Nc1cccc(C(C)=O)c1`, the growth inhibition is 18.9% (inactive).

Turning to `Clc1ccc(CN2COc3c(ccc4ccccc34)C2)cc1Cl`, the growth inhibition is 7.1% (inactive).

On to `Cc1c2ccccc2c(C)n2c1nc1cc3ccccc3cc12`, for which the growth inhibition was 4.65% (inactive).

`COc1ccc(OC)c(NC(=O)c2ccc(Cl)c(Cl)c2)c1`: the growth inhibition is 13.6% (inactive).

For `CC1SCC(=O)N1c1nncs1` (stereo unspecified), the growth inhibition was -2.1% (inactive).

For the molecule `CC(SSc1ccc(C(C)(C)C)cc1)c1ccccc1` (stereo unspecified), the growth inhibition was 10.2% (inactive).

The next assay is described as follows: NCI Yeast Anticancer Drug Screen. Data for the mlh1 rad18 strain (AID 175). The conditions noted are these: S. cerevisiae mlh1 rad18 strain growth inhibition; at 50.0 µM; active compounds read high. In a few lines: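 In this whole-cell yeast screen, a strain with altered DNA damage repair is challenged with compound, and its growth is measured against matched vehicle-treated controls.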
As for `CN1CCN(c2c3c(nc4ccccc24)CCCC3)CC1`, the growth inhibition was -22% (inactive).

Regarding `CNC(=O)Nc1ccnc(=O)[nH]1`, the growth inhibition is -8.8% (inactive).

`O=c1ccc(=O)n(-c2ccc(Cl)cc2)[nH]1`: the growth inhibition was -9.9% (inactive).

As to `O=C(c1cccnc1)c1cc(-c2ccccn2)c(=O)n2ccccc12`, the growth inhibition is -36.6% (inactive).

With `CCOC(=O)CC1(C)c2nc(NC(C)=O)sc2Cc2sc(NC(C)=O)nc21`, the growth inhibition was -15.5% (inactive).

In the case of `O=C1CCCCC1COCC1CCCCC1=O` (stereo unspecified), the growth inhibition was -21.4% (inactive).

Consider `COc1cc(C2C3=C(COC3=O)OC(C)(C)Oc3cc4c(cc32)OCO4)cc(OC)c1O` (stereo unspecified), for which the growth inhibition was 0% (inactive).

`[Co].[O-]c1cccnc1C=Nc1ccccc1.[OH3+]`: the growth inhibition is 21.9% (inactive).

In the case of `COCC/C=C/CCl`, the growth inhibition was 5.1% (inactive).

Consider `Cc1cc(C(N)=O)c(C(N)=O)c(Cl)n1`, for which the growth inhibition was -10.7% (inactive).

On to `O=C1CCSSCCC(=O)Nc2ccccc2N1`, for which the growth inhibition is -15.6% (inactive).

For `Cc1c(N=Nc2cccc(Cl)c2Cl)c(-c2ccccc2)nn1C(=S)S`, the growth inhibition is 28.2% (inactive).

Turning to `CCC(C(O)c1ccccc1)[N+](=O)[O-]` (stereo unspecified), the growth inhibition is 10.3% (inactive).

For `CCCCN(CCCC)S(=O)(=O)N1CCOCC1`, the growth inhibition is 2.75% (inactive).

Turning to `N#Cc1nc(CCC(C(=O)O)N2C(=O)c3ccccc3C2=O)oc1N` (stereo unspecified), the growth inhibition was -46.9% (inactive).

On to `CS(=O)(=O)OCCC(O)COS(C)(=O)=O` (stereo unspecified), for which the growth inhibition was 4.1% (inactive).

Take `CCOC(=O)/C(C#N)=C/NCC1CC1`: the growth inhibition is -22.6% (inactive).

Consider `CCC[n+]1cccc(C#N)c1`, for which the growth inhibition is 22.2% (inactive).

Turning to `COC1=C(NCC(C)C)C(=O)C(OC)=C(NCC(C)C)C1=O`, the growth inhibition was -12.1% (inactive).

Take `N#Cc1c(-c2ccccc2)nc(-c2ccccc2)sc1=S`: the growth inhibition is 73.8% (active).

On to `C=C(Cl)C(=C)CCC(Cl)C(C)(C)Cl` (stereo unspecified), for which the growth inhibition was -8.4% (inactive).

For `CCOC(C)Oc1ccccc1` (stereo unspecified), the growth inhibition was 16.4% (inactive).

Regarding `CCOC(=O)C(Br)CN1C(=O)c2ccccc2C1=O` (stereo unspecified), the growth inhibition is 13.6% (inactive).

In the case of `COc1ccc2c(c1)C(C)(C(N)=O)CCC2` (stereo unspecified), the growth inhibition was -13.2% (inactive).

In the case of `C/C(CC(O)(C(F)(F)F)C(F)(F)F)=N\NC(N)=O`, the growth inhibition is -15.8% (inactive).

`COc1nc(N=P(c2ccccc2)(c2ccccc2)c2ccccc2)cc(=O)[nH]1`: the growth inhibition is 4.65% (inactive).

With `COC1(OC)C(Cl)=C(Cl)C2C1C1(Cl)C(Cl)=C(Cl)C2(Cl)C1(OC)OC` (stereo unspecified), the growth inhibition is 5.3% (inactive).

As to `CCCC(O)C(C)N` (stereo unspecified), the growth inhibition was -3.15% (inactive).

`CC(=O)O[C@H]1CC(C)(C)C(=C=C/C(C)=C/C=C/C=C/C=C(C)/C=C2C=C(/C=C/[C@@]34O[C@]3(C)C[C@@H](O)CC4(C)C)C(=O)O/2)[C@](C)(O)C1`: the growth inhibition is 3.95% (inactive).

In the case of `CC(=O)CC(=O)OC1CCCC(C)C1` (stereo unspecified), the growth inhibition was -15.2% (inactive).

For `O=C(NC/C=C/Br)Oc1cccc2ccccc12`, the growth inhibition was 11.3% (inactive).

On to `COC(=O)C1(CC(=O)c2ccc(Cl)cc2)NC(=S)NC(=O)C1C#N` (stereo unspecified), for which the growth inhibition was 22.5% (inactive).

On to `CCCCOC(=O)c1ccc(OC(=O)Nc2ccccc2)cc1`, for which the growth inhibition is 3.7% (inactive).

Regarding `O=C1NCCN(CCc2ccccc2)C1c1ccccc1` (stereo unspecified), the growth inhibition was -6.05% (inactive).

In the case of `COc1cc(C=O)ccc1OC(=O)Nc1cccc(C(C)=O)c1`, the growth inhibition was -18.6% (inactive).

Consider `Clc1ccc(CN2COc3c(ccc4ccccc34)C2)cc1Cl`, for which the growth inhibition was 13.8% (inactive).

Take `Cc1c2ccccc2c(C)n2c1nc1cc3ccccc3cc12`: the growth inhibition is 28.6% (inactive).

Take `COc1ccc(OC)c(NC(=O)c2ccc(Cl)c(Cl)c2)c1`: the growth inhibition was 0.85% (inactive).

`CC1SCC(=O)N1c1nncs1` (stereo unspecified): the growth inhibition was -46.6% (inactive).

Take `CC(SSc1ccc(C(C)(C)C)cc1)c1ccccc1` (stereo unspecified): the growth inhibition is -1.4% (inactive).
